Experimental findings from article PMC7862700, “An all-to-all approach to the identification of sequence-specific readers for epigenetic DNA modifications on cytosine” are described below.

Experiment in all cases: DAPPL (digital affinity profiling via proximity ligation, sequencing); 10 mM Tris-HCl pH 7.5, 50 mM NaCl, 1 mM DTT, 4% glycerol, room temperature, 30 min; GST-TFs on glutathione beads, 16-mer random dsDNA library, 0.1% formaldehyde crosslink after washing; high values mean tight binding
Conditions in all cases: protein: recombinant; tags: N-terminal GST; dsDNA, one strand shown

For one assay, the target named is T1, FLI1 (Homo sapiens, UniProt Q01543 1-452).
T1 sequence: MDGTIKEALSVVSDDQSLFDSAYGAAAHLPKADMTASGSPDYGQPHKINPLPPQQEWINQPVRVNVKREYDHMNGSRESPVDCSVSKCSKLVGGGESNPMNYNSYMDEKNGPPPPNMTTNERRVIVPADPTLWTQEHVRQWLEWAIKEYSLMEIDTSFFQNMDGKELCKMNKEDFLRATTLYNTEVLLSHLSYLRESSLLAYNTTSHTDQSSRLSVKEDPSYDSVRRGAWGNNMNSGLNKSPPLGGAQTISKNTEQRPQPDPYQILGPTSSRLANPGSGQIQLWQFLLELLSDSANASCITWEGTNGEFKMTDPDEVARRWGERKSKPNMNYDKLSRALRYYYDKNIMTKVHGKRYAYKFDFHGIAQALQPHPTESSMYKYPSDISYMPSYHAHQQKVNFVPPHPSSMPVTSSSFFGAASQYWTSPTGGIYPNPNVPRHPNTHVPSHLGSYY
Put shortly:
(§1)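 A tag-only sample was pooled with DNA-barcoded human transcription factors that had been expressed in yeast as GST fusions and captured on glutathione beads. The pools were incubated for 30 min at room temperature with 200 nmole of a random double-stranded 16-mer DNA library in Tris/NaCl/DTT/glycerol buffer, then washed, crosslinked with 0.1% formaldehyde, proximity-ligated (BsaI/T4 ligase, 1 h, 37 °C), PCR-amplified and sequenced on an Illumina NextSeq500. Binding signal is each hexamer's read frequency for a factor divided by its frequency for the tag-only sample.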

For another assay, the target named is T2, ELK1 (Homo sapiens, UniProt P19419 1-428).
T2 sequence: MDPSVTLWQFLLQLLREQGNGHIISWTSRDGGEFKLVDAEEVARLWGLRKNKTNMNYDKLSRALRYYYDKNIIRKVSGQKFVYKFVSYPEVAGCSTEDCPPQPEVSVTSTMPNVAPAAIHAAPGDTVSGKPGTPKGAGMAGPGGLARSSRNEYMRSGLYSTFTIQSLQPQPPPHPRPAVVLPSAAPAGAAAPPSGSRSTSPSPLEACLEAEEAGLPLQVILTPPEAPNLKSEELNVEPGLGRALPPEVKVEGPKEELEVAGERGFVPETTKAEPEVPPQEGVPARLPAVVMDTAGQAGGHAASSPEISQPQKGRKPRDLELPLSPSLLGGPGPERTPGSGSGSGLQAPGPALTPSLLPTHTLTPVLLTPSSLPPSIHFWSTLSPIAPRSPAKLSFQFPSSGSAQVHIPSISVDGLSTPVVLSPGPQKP
Put shortly: as §1

The target in the next assay is T3, GABPA (Homo sapiens, UniProt Q06546 1-454).
T3 sequence: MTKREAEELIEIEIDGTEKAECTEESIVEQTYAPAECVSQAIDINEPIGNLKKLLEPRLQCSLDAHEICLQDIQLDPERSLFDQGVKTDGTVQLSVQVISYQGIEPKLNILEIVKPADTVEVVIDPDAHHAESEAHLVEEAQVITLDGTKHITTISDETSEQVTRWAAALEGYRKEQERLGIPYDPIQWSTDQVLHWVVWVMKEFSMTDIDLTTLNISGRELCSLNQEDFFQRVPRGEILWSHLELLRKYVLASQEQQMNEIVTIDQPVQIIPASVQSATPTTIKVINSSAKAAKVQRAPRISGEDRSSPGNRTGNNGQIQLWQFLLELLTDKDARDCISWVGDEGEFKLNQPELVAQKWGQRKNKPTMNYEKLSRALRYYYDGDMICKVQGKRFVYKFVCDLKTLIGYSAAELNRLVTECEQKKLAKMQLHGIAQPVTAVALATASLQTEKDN
Put shortly: as §1

A further assay addresses T4, ERG (Homo sapiens, UniProt P11308 1-479).
T4 sequence: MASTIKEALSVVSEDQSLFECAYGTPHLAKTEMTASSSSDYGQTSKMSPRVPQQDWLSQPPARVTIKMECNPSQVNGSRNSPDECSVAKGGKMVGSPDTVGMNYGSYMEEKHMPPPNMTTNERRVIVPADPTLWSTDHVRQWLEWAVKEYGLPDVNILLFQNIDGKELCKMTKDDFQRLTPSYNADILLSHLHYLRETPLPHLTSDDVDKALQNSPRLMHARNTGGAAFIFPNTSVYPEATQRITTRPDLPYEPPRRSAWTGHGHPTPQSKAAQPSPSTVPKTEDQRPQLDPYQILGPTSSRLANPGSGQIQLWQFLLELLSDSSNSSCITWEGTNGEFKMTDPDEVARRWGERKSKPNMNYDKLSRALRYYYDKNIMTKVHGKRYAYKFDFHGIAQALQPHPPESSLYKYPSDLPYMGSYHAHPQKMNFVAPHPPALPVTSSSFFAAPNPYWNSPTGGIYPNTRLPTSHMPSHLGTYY
In short, it runs like this:
as §1

A further assay has as its target ELF1 (Homo sapiens, UniProt P32519 1-619). In short, it runs like this:
as §1

For another assay, the target named is T5, EHF (Homo sapiens, UniProt Q9NZC4 1-300).
T5 sequence: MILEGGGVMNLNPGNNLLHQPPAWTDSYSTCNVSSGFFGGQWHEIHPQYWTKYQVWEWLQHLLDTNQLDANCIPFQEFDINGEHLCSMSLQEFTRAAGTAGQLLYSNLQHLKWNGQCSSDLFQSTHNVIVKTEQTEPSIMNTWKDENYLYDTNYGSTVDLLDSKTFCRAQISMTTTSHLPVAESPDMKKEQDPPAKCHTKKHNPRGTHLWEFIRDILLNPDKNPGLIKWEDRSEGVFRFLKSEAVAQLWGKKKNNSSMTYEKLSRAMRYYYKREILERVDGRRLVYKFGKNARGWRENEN
Put shortly: as §1

Another assay deals with SPIB (Homo sapiens, UniProt Q01892 1-262). Put shortly:
as §1

The next assay deals with T6, FEV (Homo sapiens, UniProt Q99581 1-238).
T6 sequence: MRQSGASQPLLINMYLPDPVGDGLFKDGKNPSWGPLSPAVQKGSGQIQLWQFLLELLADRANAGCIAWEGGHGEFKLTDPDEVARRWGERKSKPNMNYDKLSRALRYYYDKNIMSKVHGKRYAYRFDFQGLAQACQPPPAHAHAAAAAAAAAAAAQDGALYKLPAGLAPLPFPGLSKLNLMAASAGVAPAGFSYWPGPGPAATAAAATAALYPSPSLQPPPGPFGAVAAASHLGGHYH
In short, it runs like this:
as §1

A further assay has as its target ETV5 (Homo sapiens, UniProt P41161 1-510). Put shortly:
as §1

The next assay addresses ELF4 (Homo sapiens, UniProt Q99607 1-663). In short, it runs like this: as §1
A further assay addresses ETV1 (Homo sapiens, UniProt P50549 1-477). Put shortly: as §1
In the next assay the target is T7, ETV3L (Homo sapiens, UniProt Q6ZN32 1-361).
T7 sequence: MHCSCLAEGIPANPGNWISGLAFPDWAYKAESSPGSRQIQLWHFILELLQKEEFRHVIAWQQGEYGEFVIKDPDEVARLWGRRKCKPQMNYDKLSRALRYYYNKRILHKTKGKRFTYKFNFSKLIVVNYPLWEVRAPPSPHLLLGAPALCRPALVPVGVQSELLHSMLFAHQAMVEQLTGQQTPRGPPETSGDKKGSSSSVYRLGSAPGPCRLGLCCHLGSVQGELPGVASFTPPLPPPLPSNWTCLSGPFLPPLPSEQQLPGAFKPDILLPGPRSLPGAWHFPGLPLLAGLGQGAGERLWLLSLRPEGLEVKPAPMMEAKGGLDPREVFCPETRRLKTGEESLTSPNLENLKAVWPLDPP
In short, it runs like this:
as §1

A further assay deals with T8, ETS2 (Homo sapiens, UniProt P15036 1-469).
T8 sequence: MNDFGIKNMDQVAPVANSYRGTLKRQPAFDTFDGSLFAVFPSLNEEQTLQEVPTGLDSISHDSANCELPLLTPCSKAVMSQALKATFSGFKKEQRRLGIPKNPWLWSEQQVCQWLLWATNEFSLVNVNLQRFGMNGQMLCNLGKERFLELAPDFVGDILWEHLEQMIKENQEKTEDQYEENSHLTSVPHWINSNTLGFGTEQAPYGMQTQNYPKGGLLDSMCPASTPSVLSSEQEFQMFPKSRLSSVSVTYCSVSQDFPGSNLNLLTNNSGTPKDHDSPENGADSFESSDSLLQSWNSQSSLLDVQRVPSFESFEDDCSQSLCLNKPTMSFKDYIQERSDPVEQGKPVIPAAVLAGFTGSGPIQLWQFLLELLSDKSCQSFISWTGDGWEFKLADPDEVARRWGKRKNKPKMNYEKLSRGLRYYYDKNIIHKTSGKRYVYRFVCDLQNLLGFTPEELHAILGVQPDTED
In short, it runs like this: as §1

For a further assay, the target named is T9, SPDEF (Homo sapiens, UniProt O95238 1-335).
T9 sequence: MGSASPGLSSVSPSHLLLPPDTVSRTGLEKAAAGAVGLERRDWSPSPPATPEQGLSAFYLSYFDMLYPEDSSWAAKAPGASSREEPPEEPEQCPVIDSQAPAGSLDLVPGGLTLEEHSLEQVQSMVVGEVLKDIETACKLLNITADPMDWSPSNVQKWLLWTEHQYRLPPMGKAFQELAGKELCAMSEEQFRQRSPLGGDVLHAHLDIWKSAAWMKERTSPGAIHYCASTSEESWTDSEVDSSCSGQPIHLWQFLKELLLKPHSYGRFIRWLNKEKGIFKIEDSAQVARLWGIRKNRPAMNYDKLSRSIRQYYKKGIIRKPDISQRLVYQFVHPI
Put shortly: as §1

Another assay has as its target T10, ELF5 (Homo sapiens, UniProt Q9UKW6-2 1-255).
T10 sequence: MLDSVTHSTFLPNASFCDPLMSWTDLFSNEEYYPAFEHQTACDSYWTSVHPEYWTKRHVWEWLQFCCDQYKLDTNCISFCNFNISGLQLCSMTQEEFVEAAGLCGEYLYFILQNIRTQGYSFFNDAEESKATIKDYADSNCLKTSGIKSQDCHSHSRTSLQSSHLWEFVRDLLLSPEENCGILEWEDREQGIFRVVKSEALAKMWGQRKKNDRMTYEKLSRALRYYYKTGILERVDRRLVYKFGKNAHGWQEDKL
In short, it runs like this: as §1

The target of the next assay is T11, ETV3 (Homo sapiens, UniProt P41162-2 1-143).
T11 sequence: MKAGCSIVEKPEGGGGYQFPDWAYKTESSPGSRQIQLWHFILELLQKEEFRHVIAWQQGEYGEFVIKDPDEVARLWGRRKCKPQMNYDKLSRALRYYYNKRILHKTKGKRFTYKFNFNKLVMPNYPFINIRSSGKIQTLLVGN
In short, it runs like this: as §1

For another assay, the target named is ETV6 (Homo sapiens, UniProt P41212 1-452). In short, it runs like this: as §1
Chain of ETV6 (P41212 whole entry): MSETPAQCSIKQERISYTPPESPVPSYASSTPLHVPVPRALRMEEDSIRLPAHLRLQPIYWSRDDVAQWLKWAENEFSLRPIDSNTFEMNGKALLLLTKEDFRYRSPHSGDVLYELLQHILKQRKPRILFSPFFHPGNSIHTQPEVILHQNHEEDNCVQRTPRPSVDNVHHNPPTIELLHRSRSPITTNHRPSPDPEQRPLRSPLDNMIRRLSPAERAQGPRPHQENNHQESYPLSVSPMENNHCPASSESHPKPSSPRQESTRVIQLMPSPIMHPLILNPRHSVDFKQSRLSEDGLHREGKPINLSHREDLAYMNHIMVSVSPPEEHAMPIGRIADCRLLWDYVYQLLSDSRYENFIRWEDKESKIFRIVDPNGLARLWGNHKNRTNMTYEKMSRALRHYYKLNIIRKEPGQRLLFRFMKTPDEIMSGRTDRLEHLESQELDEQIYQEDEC

Chain of SPIB (Q01892 whole entry): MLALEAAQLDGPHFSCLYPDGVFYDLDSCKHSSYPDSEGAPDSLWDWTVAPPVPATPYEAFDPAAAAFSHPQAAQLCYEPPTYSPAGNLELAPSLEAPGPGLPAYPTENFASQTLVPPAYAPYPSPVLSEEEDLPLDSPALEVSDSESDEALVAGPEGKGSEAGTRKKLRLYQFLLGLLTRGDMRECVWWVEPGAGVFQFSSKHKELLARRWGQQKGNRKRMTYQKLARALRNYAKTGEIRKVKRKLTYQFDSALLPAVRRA
Chain of ELF1 (P32519 whole entry): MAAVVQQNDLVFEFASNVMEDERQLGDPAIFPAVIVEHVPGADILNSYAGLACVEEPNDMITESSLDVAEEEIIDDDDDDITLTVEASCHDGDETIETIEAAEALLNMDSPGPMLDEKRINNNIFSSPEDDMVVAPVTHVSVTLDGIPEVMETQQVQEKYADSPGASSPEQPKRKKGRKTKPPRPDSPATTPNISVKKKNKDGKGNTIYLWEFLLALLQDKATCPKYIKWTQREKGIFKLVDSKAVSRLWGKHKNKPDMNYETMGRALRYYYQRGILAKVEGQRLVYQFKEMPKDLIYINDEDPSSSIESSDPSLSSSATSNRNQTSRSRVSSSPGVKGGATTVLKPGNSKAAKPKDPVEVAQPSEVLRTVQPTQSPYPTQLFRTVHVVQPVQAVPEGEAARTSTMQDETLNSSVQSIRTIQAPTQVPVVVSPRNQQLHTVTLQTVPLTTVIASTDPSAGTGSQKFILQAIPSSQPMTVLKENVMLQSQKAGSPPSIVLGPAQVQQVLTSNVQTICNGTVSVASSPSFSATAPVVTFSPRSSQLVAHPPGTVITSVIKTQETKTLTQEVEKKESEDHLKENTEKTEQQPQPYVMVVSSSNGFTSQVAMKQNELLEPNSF
Chain of ELF4 (Q99607 whole entry): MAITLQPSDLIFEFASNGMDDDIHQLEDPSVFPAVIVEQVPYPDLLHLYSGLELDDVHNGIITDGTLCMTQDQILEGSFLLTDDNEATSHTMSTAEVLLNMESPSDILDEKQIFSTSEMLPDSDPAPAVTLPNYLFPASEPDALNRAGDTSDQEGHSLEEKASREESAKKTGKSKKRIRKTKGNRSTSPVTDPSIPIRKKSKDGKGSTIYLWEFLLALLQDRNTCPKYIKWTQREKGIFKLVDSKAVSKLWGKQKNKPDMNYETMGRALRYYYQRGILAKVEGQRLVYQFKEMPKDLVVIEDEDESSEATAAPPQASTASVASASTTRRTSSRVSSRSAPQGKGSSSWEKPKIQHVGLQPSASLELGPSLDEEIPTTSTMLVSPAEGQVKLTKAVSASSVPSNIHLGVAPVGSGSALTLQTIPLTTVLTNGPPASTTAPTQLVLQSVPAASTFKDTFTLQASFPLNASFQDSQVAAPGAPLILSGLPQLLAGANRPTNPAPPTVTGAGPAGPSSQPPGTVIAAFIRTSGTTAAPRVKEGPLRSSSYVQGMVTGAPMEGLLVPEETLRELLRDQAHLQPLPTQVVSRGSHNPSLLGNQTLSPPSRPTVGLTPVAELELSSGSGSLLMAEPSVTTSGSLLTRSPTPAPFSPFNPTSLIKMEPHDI
Chain of ETV1 (P50549 whole entry): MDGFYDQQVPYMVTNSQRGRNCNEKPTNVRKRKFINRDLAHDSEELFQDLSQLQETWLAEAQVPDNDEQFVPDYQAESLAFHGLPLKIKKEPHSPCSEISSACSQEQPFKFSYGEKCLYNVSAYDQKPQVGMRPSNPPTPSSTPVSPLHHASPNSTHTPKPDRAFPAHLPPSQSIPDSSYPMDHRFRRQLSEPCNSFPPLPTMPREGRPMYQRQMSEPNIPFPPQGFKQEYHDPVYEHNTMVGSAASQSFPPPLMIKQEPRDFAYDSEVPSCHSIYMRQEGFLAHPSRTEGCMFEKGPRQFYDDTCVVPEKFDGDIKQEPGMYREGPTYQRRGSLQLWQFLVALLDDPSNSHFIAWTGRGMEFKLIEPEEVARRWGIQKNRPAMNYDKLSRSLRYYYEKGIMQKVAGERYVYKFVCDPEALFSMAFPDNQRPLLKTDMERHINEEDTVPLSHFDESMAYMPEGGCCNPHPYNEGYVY
Chain of ETV5 (P41161 whole entry): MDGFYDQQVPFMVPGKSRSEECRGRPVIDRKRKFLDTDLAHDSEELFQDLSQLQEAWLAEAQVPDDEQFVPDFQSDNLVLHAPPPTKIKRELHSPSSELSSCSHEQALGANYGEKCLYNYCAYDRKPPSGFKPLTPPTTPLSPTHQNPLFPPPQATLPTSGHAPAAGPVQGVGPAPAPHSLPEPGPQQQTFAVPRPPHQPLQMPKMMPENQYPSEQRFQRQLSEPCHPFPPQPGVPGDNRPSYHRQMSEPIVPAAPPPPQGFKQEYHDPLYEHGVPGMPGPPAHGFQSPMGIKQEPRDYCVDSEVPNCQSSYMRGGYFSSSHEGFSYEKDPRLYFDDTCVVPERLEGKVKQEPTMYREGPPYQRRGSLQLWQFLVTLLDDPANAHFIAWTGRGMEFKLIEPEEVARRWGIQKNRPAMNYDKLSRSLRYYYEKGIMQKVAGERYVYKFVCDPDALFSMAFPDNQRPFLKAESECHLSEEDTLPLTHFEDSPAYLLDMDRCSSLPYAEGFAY

With ACACGC, the binding signal was 1.15 fold enrichment (6-mer frequency, TF over GST control) in the assay with FLI1; 1.06 fold enrichment (6-mer frequency, TF over GST control) in the assay with ELK1; 1.13 fold enrichment (6-mer frequency, TF over GST control) with GABPA; 1.15 fold enrichment (6-mer frequency, TF over GST control) with ERG; 1.17 fold enrichment (6-mer frequency, TF over GST control) with ELF1; 1.08 fold enrichment (6-mer frequency, TF over GST control) with EHF. Besides, the binding signal with SPIB is 1.1 fold enrichment (6-mer frequency, TF over GST control); with FEV, 1.09 fold enrichment (6-mer frequency, TF over GST control); in the assay with ETV5, 1.1 fold enrichment (6-mer frequency, TF over GST control); with ELF4, 1.15 fold enrichment (6-mer frequency, TF over GST control); with ETV1, 1.11 fold enrichment (6-mer frequency, TF over GST control); with ETV3L, 1.07 fold enrichment (6-mer frequency, TF over GST control). Further, the binding signal with ETS2 is 1.05 fold enrichment (6-mer frequency, TF over GST control); with SPDEF, 1.08 fold enrichment (6-mer frequency, TF over GST control); with ELF5 it was 1.02 fold enrichment (6-mer frequency, TF over GST control); in the assay with ETV3 it was 1.13 fold enrichment (6-mer frequency, TF over GST control); with ETV6, 1.13 fold enrichment (6-mer frequency, TF over GST control).
